Source: PubChem (National Center for Advancing Translational Sciences (NCATS))
Shown are actives, neighbours in structure and some others; about 21% of the full set was active somewhere.
NS1 inh = inhibitors of influenza NS1 protein function. Potency, µM (top dose mostly 46.1 µM). AID 2326. 0.4% of 270,000 active; calls by dose curve; also: actives are rising curves; nearly all actives have a fitted effect of over 50% in size
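A cell-based growth assay was used: compounds that relieve NS1-induced slow growth of budding yeast raise OD600. Assay medium was yeast nitrogen base with ammonium sulphate and -URA supplement, pH 6.0, with 2% galactose.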
Pf growth 96h = P. falciparum growth inhibition at 96 hour, primary screen for plastid delayed-death inhibitors | Potency, µM (top dose mostly 28.7 µM), usual class: inhibitors | 6.9% of 320,000 active | P. falciparum luciferase reporter growth, 96 h | AID 504834
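Two-generation exposure (96 h) targets delayed-death phenotype. Reporter parasites carrying integrated firefly luciferase, in red cells at 2% hematocrit and 0.05% parasitemia final, kept at 37 C, 5% CO2; luminescence loss indicates inhibition.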
Pf growth 48h = inhibits P. falciparum growth in the first generation, 48 h; P. falciparum luciferase growth in erythrocytes, 48 h; AID 504832; Potency, µM (highest dose often 28.7 µM), usual class: inhibitors; 5.9% of 310,000 active
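Firefly luciferase activity from engineered P. falciparum reports growth; inhibitors lower the luminescent signal. Cultures contained 2% hematocrit erythrocytes at 0.1% final parasitemia.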
Sm TGR inh = S. mansoni TGR enzyme inhibition | Q962Y6 | purified TGR, DTNB reduction, TNB absorbance 405 nm | Potency, µM (top dose mostly 114 µM), most hits filed as inhibitors | 3% of 360,000 active | AID 485364; also: nearly all actives have a fitted effect of over 60% in size
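Kinetic colorimetric format: TGR-catalysed, NADPH-driven DTNB reduction monitored via TNB absorbance. Enzyme dispensed at 20 nM; compound exposure 15 min at room temperature before reaction start.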
CHX counter = counter-screen for Shiga toxin inhibitors: cycloheximide protein synthesis inhibition. cell reporter, cycloheximide protein synthesis inhibition counterscreen. max response, %. 12% of 300,000 active. AID 2314; in the data active = max response mostly above about 13%, no sharp cut-off; inactive = mostly below about 14%; also: read at 38.3 µM for the half of the compounds with a filed dose
Shiga toxin inh = blocks Shiga toxin action in Vero cells. Vero cells, Shiga toxin protein synthesis inhibition reporter. inhibition, % at 38.7 µM. 9.2% of 290,000 active. AID 2315; in the data active = inhibition mostly above about 28%, no sharp cut-off; inactive = mostly below about 43%
Each line names hits and unclear results; the compound was inactive in the other large screens. Unless noted, calls follow the shape of the dose curve; as a rule, active = well fitted curve in the direction sought with a large enough effect; inconclusive = small, poorly fitted or top-dose-only effect, or another doubt; inactive = no such curve, though single readings can be large; an effect the other way counts as inactive or inconclusive.

CCN1CCN(C(c2ccccc2Cl)c2c(O)cc(C)n(Cc3ccco3)c2=O)CC1 (centres undefined)	Sm TGR inh 3.98µM (no result: NS1 inh, Pf growth 96h, Pf growth 48h, CHX counter, Shiga toxin inh)
COc1ccc(C(=O)N2CC3(CC(c4cccc(NC(=O)COc5ccc(Cl)cc5)c4)=NO3)C[C@@H]2C(N)=O)cc1 (some centres undefined)	Pf growth 96h 11.7µM, Pf growth 48h 10.4µM
c1ccc(-n2nnc(-c3cccnc3)n2)cc1	CHX counter 41, Shiga toxin inh 44
CCc1ccc(NS(=O)(=O)c2ccc3oc(=O)c4ncn(CC)c4c3c2)cc1	none (no result: NS1 inh, Pf growth 96h, Pf growth 48h, CHX counter, Shiga toxin inh)
O=C(c1cccc(Cl)c1)n1nc(-c2cccnc2)nc1NCc1ccccc1	none (no result: NS1 inh, Pf growth 96h, Pf growth 48h, CHX counter, Shiga toxin inh)
O=C(Nc1ccc(NC(=O)c2sc3ccccc3c2Cl)cc1Cl)c1ccco1	none
COc1ccc(C(=O)NNC(=O)CNC(=O)C2CCCCC2)cc1	none
O=C(Nc1ccc(Cl)cc1)OCc1cn(-c2ccccc2)nn1	CHX counter 30 (no result: NS1 inh)
CCS(=O)(=O)N1Cc2ccccc2CC1C(=O)Nc1ccc(OC)cc1 (centres undefined)	CHX counter 35 (no result: NS1 inh)
COc1ccccc1CNC(=O)CSc1cc(C)[nH]c(=O)n1	none (no result: NS1 inh, Pf growth 96h, Pf growth 48h, CHX counter, Shiga toxin inh)
COC(=O)c1ccc(CSC(=N)N)o1	Pf growth 48h inconclusive
O=C(COc1ccccc1)N/N=C/c1sc(=O)n(Cc2cccc(C(=O)O)c2)c1Cl	Pf growth 96h inconclusive, Pf growth 48h inconclusive, Sm TGR inh 35.5µM
COc1ccc(C(=O)NCCc2c[nH]c3ccccc23)cc1	Pf growth 96h inconclusive, CHX counter 45.1, Shiga toxin inh 77.3
COc1ccc(OC(C)C(=O)Nc2ccc([N+](=O)[O-])cc2)cc1 (centres undefined)	Pf growth 96h 15µM, Pf growth 48h inconclusive
O=S(=O)(NCc1ccccn1)c1ccccc1	none (no result: Pf growth 48h)
N=c1oc2ccc(Br)cc2cc1C(=O)NC1CCCCCC1	Pf growth 96h inconclusive
COc1ccc(Cc2nc3ccc(C(=O)NCC4COCCO4)cc3o2)cc1OC (centres undefined)	CHX counter 34
COc1cc(Cl)c(C)cc1NC(=O)c1ccc2c(c1)OCO2	Pf growth 96h inconclusive
O=C(CSc1nnc2scc(-c3ccccc3)n12)c1ccc2c(c1)OCCO2	Pf growth 96h 2.08µM (no result: Pf growth 48h)
CCC(=O)NC(c1cccs1)c1cc(Cl)c2cccnc2c1O (centres undefined)	none
O=C(/C=C/c1ccc(Cl)cc1)NC(=S)Nc1ccc(C(=O)O)cc1	Sm TGR inh 10µM (no result: Pf growth 48h)
CCOc1ccc(CN2CCNC(=O)C2CC(=O)NCc2ccccn2)cc1 (centres undefined)	Pf growth 48h inconclusive, CHX counter 36.5
Cn1c(CCNC(=O)c2cc(COc3ccc(F)c(F)c3)on2)nc2ccccc21	Pf growth 96h inconclusive, Shiga toxin inh 73
CCN(CC(=O)Nc1ccccc1OC)CC(=O)Nc1ccccc1C(F)(F)F	Pf growth 48h inconclusive (no result: NS1 inh)
Cc1cc(C)c(NC(=O)COc2cccnc2[N+](=O)[O-])c(C)c1	Pf growth 96h inconclusive (no result: NS1 inh, CHX counter, Shiga toxin inh)
CNS(=O)(=O)c1cnccc1N1CCN(c2cccc(Cl)c2)CC1	Pf growth 96h inconclusive, Pf growth 48h inconclusive
COC(=O)c1cc(OC)c(OC)cc1NC(=O)c1ccccc1C	Pf growth 96h inconclusive
COc1cc(NC(=O)COC(=O)CSc2cc(C)ccc2C)c(C)cc1[N+](=O)[O-]	none
CCN(CC)c1ccc(C(=O)OCC(=O)Nc2sccc2C#N)cc1	CHX counter 27, Shiga toxin inh 39
N#Cc1cnc(Sc2ccccc2)nc1	Pf growth 96h 0.033µM, Pf growth 48h inconclusive (no result: NS1 inh)
CCOC(=O)c1c(NC(=O)CCNCc2ccco2)sc2c1CCC2	none
CN(CCOc1cccc2ccccc12)Cc1ccccc1	Pf growth 96h 4.1µM
CCS(=O)(=O)c1ccc2oc(SCC(=O)c3c(N)n(C4CC4)c(=O)[nH]c3=O)nc2c1	Pf growth 96h inconclusive (no result: NS1 inh, CHX counter, Shiga toxin inh)
COc1ccc(NC(=O)CSc2nccn2Cc2ccco2)c(OC)c1	CHX counter 25.4, Shiga toxin inh 43.6
CCN(CC)c1ccc(CNCCCSc2nnnn2C)cc1	none (no result: NS1 inh, Pf growth 96h, Pf growth 48h, CHX counter, Shiga toxin inh)
O=C(Nc1cccc(C(F)(F)F)c1)C1CCCN1S(=O)(=O)c1cccc2cccnc12 (centres undefined)	NS1 inh inconclusive, Pf growth 96h 10µM, Pf growth 48h inconclusive
NC(=O)c1nsc(C(=O)N(Cc2cccnc2)C(C(=O)NC2CCCC2)c2ccc(F)cc2)c1N (centres undefined)	Pf growth 48h inconclusive
COc1ccc(OCC(O)Cn2c(Nc3cccc(C)c3)nc3c2c(=O)n(C)c(=O)n3C)cc1 (centres undefined)	Pf growth 96h 3.3µM, Pf growth 48h 2.3µM
O=C(Cc1ccccc1)N/N=C/c1ccc2cccc(O)c2n1	CHX counter 31.6
CCOC(=O)COc1ccsc1C(=O)OC	none
Cc1ccc(Cl)cc1N1CCN(C(=O)c2cc3c(-c4ccccc4F)nn(C)c3s2)CC1	none (no result: NS1 inh, Pf growth 96h, Pf growth 48h, CHX counter, Shiga toxin inh)
CCC(Oc1ccccc1)C(=O)Nc1ccsc1C(=O)OC (centres undefined)	none
CC1=NN(C(C#N)c2ccccc2)C(C)(C)C1 (centres undefined)	none
Cn1c(Oc2ccc(F)cc2)nc2c1c(=O)n(Cc1ccccc1Cl)c(=O)n2C	none (no result: NS1 inh, Pf growth 96h, Pf growth 48h, CHX counter, Shiga toxin inh)
Fc1cccc(NC(=S)N2CCCCC2)c1	none
Cc1ccc(CN2CCC(c3nc4ccc(Cl)cc4[nH]3)CC2)cc1	Pf growth 96h inconclusive, Pf growth 48h 8.3µM
CC(C)(C)C1=C(C#N)C(c2ccc3c(c2)OCO3)C(C#N)=C(N)O1 (centres undefined)	Pf growth 96h inconclusive, Pf growth 48h inconclusive, Sm TGR inh 2µM
CN(C)CCCN(C(=O)c1ccc2ccccc2c1)c1nc2cc3c(cc2s1)OCO3	Pf growth 96h 10.4µM, Pf growth 48h inconclusive
OC(CN1CCN(c2ccccn2)CC1)Cn1c2ccc(Cl)cc2c2cc(Cl)ccc21 (centres undefined)	Pf growth 48h 1.65µM (no result: Pf growth 96h)
CCCCn1c(C(C)NC(=O)CC)nc2ccccc21 (centres undefined)	none
CC(C(=O)N1CCc2ccccc21)n1cccc1 (centres undefined)	none (no result: Pf growth 96h)
O=c1[nH]cnc(O)c1C(c1ccc(Br)cc1)c1c(O)nc[nH]c1=O	Pf growth 96h inconclusive, Pf growth 48h inconclusive, Sm TGR inh inconclusive
CCCCNC(=O)CCCN1C(=O)c2ccccc2Sc2ncccc21	none (no result: NS1 inh, Pf growth 96h, Pf growth 48h, CHX counter, Shiga toxin inh)
